How the values were obtained:
Details in all cases: concentration: 1 μM, replicates: in singlicate; n = 1
[1] = tested on: T1, RSK4(Kin.Dom.1-N-terminal)
T1 construct: gene RPS6KA6

[2] = tested on: T2, RSK4(Kin.Dom.2-C-terminal)
T2 construct: gene RPS6KA6

S6K1 = tested on: S6K1
SBK1 = tested on: SBK1
SGK2 = tested on: SGK2
SGK3 = tested on: SGK3
SGK = tested on: SGK
SIK2 = tested on: SIK2
SIK = tested on: SIK
SLK = tested on: SLK
SNARK = tested on: T3, SNARK
T3 construct: gene NUAK2

SNRK = tested on: SNRK
SRC = tested on: SRC
SRMS = tested on: SRMS
SRPK1 = tested on: SRPK1
SRPK2 = tested on: SRPK2
SRPK3 = tested on: SRPK3
STK16 = tested on: STK16
STK33 = tested on: STK33
STK35 = tested on: STK35
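Further: KINOMEscan kinase panel screen.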

| SMILES | %Inh [1] [%] | %Inh [2] [%] | %Inh (S6K1) [%] | %Inh (SBK1) [%] | %Inh (SGK2) [%] | %Inh (SGK3) [%] | %Inh (SGK) [%] | %Inh (SIK2) [%] | %Inh (SIK) [%] | %Inh (SLK) [%] | %Inh (SNARK) [%] | %Inh (SNRK) [%] | %Inh (SRC) [%] | %Inh (SRMS) [%] | %Inh (SRPK1) [%] | %Inh (SRPK2) [%] | %Inh (SRPK3) [%] | %Inh (STK16) [%] | %Inh (STK33) [%] | %Inh (STK35) [%] |
| --- | --- | --- | --- | --- | --- | --- | --- | --- | --- | --- | --- | --- | --- | --- | --- | --- | --- | --- | --- | --- |
| COc1cc(Nc2ncc3c(C)nc(-c4cc5ccccc5[nH]4)n3n2)cc(OC)c1OC [GW869516] | 7 | 3 | 0 | 0 | 0 | 1 | 0 | 29 | 20 | 63 | 9 | 0 | 90.1 | 13 | 9 | 6 | 19 | 86 | 10 | 0 |
| c1ccc(-c2cnc3nccnn23)cc1 [AH20685] | 0 | 0 | 10 | 5 | 0 | 0 | 0 | 0 | 0 | 11 | 0 | 0 | 0 | 0 | 20 | 0 | 0 | 0 | 0 | 0 |
| CCS(=O)(=O)c1ccc(OC)c(Nc2nccc(-c3c(-c4cccc(NC(=O)c5c(F)cccc5F)c4)nn4ncccc34)n2)c1 [GSK326180] | 0 | 0 | 6 | 0 | 5 | 0 | 0 | 0 | 3 | 54 | 0 | 0 | 0 | 99.3 | 24 | 0 | 0 | 25 | 7 | 0 |
| CN(C)S(=O)(=O)c1cc(-c2ccc3nccc(-c4cccc(S(N)(=O)=O)c4)c3c2)cnc1N [GSK1669921] | 2 | 44 | 19 | 15 | 6 | 16 | 5 | 10 | 0 | 2 | 22 | 12 | 0 | 0 | 13 | 0 | 19 | 45 | 3 | 8 |
| O=C(Nc1n[nH]c2cc(-c3ccoc3)ccc12)C1CC1 [SB-738481] | 3 | 1 | 36 | 0 | 5 | 28 | 1 | 0 | 0 | 2 | 25 | 0 | 0 | 19 | 48 | 0 | 37 | 21 | 0 | 5 |
| CC(=O)N1CCN(c2ccc(Nc3nccc(-c4sc(C(C)C)nc4-c4cccc(NS(=O)(=O)c5cccc(Cl)c5)c4)n3)cn2)CC1 [GSK1660437] | 0 | 6 | 0 | 16 | 0 | 19 | 16 | 89 | 99 | 72 | 17 | 0 | 85 | 98.3 | 44 | 0 | 44 | 0 | 34 | 0 |
| CN(c1ccc(NC(=O)Nc2cc(C(F)(F)F)ccc2F)cc1)c1ccnc(Nc2ccc(S(N)(=O)=O)cc2)n1 [GW809893] | 5 | 0 | 40 | 0 | 0 | 22 | 1 | 1 | 22 | 96.3 | 0 | 5 | 99.7 | 0 | 18 | 0 | 20 | 12 | 81 | 10 |
| CSc1cccc2c(-c3ccncn3)c(-c3ccc(F)cc3)nn12 [GW514786] | 0 | 90 | 0 | 2 | 15 | 0 | 1 | 2 | 2 | 22 | 0 | 0 | 1 | 0 | 0 | 0 | 100 | 3 | 0 | 0 |
| O=C(Nc1cccc(-c2nn3ncccc3c2-c2ccnc(Nc3ccccc3)n2)c1)c1c(F)cccc1F [GSK198271] | 1 | 22 | 0 | 13 | 0 | 4 | 0 | 6 | 44 | 95 | 32 | 45 | 62 | 94.9 | 32 | 0 | 0 | 7 | 0 | 79 |
| FC(F)(F)c1ccc(/C=C/c2cncnc2Nc2ccc3[nH]c(Cc4ccccc4)nc3c2)cc1 [GW709199] | 0 | 0 | 0 | 0 | 0 | 0 | 0 | 4 | 20 | 5 | 45 | 0 | 1 | 0 | 21 | 56 | 2 | 0 | 0 | 0 |

Reference: publication PMC5540273 (PLoS ONE, 2017)
